# Measurements: PubChem BioAssay (NCI)
# About 83,000 compounds went through this panel and 20% of them were active in at least one assay; those are over-represented in the sample as a whole.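 Method: cells in 96-well plates; compound added at one concentration; 48 h incubation; percent growth measured; values under 10 scored active.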 The source made the active and inactive calls.
# System: HCT-116 colon
# Test: NCI-60 one-dose screen, 48 h (100 = growth as untreated, 0 = no growth, -100 = all killed)
# Conditions: 10 µM unless noted
# Experimental: Growth inhibition of the HCT-116 human tumor cell line is measured as a screen for anti-cancer activity. Cells are grown in 96 well plates and exposed to the test compound for 48 hours. Compounds are tested at a single concentration, which is 10^-5 M for most compounds. The reported endpoint is percent growth (GI% or GIPRCNT), where numbers from 0 - 100% represent growth inhibition, and numbers from -100% - 0 represent cell death. For example, a value of 40 represents 60% growth inhibition. A value of 0 means no net growth occurred over the course of the experiment. A value of -40 indicates 40% of cells at the beginning of the experiment died by the end of the experiment. A value of -100 means all cells are dead at the end of the experiment.
# NCI-60 Human Tumor Cell Lines Screen was performed using the standard one-dose NCI protocol, which is described in more detail at https://dtp.cancer.gov/discovery_development/nci-60/default.htm.
# Compounds with GIPRCNT values below 10 were considered active. Activity score was based on GIPRCNT using the following formula: […]
# Score is 0 for GIPRCNT values of 100 or above, 50 for GIPRCNT values of 0, and 100 for GIPRCNT values of -100.
row,SMILES,growth
1,CCOC(=O)c1[nH]c2c(c1C)-c1[nH]c(=O)c(S(=O)(=O)c3ccccc3)cc1SC2,24.9% [100 µM] (inactive)
2,COc1ccc2[nH]cc(-c3nc(-c4c[nH]c5c(Cl)nccc45)cs3)c2c1,36.4% (inactive)
3,COc1ccc(/C=C/C(=O)c2cc(OC)c(OC)c(OC)c2)cc1OCC(=O)Nc1nc2ccc(OC(F)(F)F)cc2s1,-75.5% (active)
4,S=c1[nH]c(=S)c2c(-c3ccccc3)c(-c3ccccc3)oc2[nH]1,97.9% (inactive)
5,O=C(Nc1ncccc1OCc1ccccc1)NC1CCCCCC1,58.2% (inactive)
6,Cc1ccc2nc(NC(=O)CSc3nc(-c4ccccc4)c(C#N)c4nnnn34)sc2c1,99.1% (inactive)
7,NC(=O)c1cccc([C@@H]2O[C@H](CO)[C@@H](O)[C@H]2O)c1,72.7% (inactive)
8,CNC(=O)c1cc(Oc2cccc3nc(NC(=O)Nc4cc(C(F)(F)F)ccc4Cl)ccc23)ccn1,60.1% (inactive)
9,Cc1ccc(C=C2C(=O)NC(=O)NC2=O)cc1,108% (inactive)
10,O=C(O)/C=C/C(=O)Nc1cccc(Cn2nnc3cc(Cl)c(Cl)cc32)c1,96.9% (inactive)
11,N#Cc1c(-c2ccccc2)nc(SCc2nnc(-c3ccc(Cl)cc3)o2)[nH]c1=O,83.9% (inactive)
12,O=C(/C=C/C12c3ccccc3C(c3ccccc31)C1C(=O)NC(=O)C12)c1ccc(Br)cc1 (stereo not given),26.6% (inactive)
13,C=CC(=O)Nc1ccc(Nc2nccc(-c3ccc(N4CCCC4)c(C#N)c3)n2)cc1,24.8% (inactive)
14,O=C1Nc2c(C(=O)O)cccc2/C1=N/c1n[nH]c(=S)s1,96.2% (inactive)
15,CCN1C(=O)N(CC)C2C1NN=c1s/c(=C\c3cnc(C)n3C)c(=O)n12 (stereo not given),23.2% (inactive)
16,CCSc1oc(C)nc1[P+](c1ccccc1)(c1ccccc1)c1ccccc1,14.4% (inactive)
17,O=C(Cc1cccc(OC(F)(F)F)c1)Nc1ccc(CCCCc2nnc(NC(=O)Cc3ccccn3)s2)nn1,40% (inactive)
18,Cc1ccc(-c2nc(/C=C3/C(=O)Nc4ccc(F)cc43)c3ccccn23)cc1,55% (inactive)
19,O=C1/C=C/[C@@H](O)[C@@H]2C[C@@H](O)C[C@H]2/C=C/CCC[C@@H](O)CCO1,111% (inactive)
20,O=C(Nc1ncc(Cc2cc(C(F)(F)F)ccc2Cl)s1)c1cccs1,39.9% (inactive)

row,SMILES,growth
1,COc1ccc(Cn2cc3c(c2-c2ccccc2)CCc2cnoc2-3)cc1,0.167% (active)
2,CN1CCN(C(=O)[C@@]2(C)CC[C@]3(C)CC[C@]4(C)C(=CC[C@@H]5[C@@]6(C)CCC(=O)NC(C)(C)[C@@H]6CC[C@]54C)[C@@H]3C2)CC1,21.8% (inactive)
3,Cc1c(CN)cc(-c2ccc(Cl)cc2)n1-c1ccccc1,67.3% (inactive)
4,Cc1ccc(S(=O)(=O)N2CCC(=O)c3ccccc32)cc1,59.4% (inactive)
5,O=C1/C(=C\c2cccc3nccnc23)SC(=S)N1CCc1ccc(O)cc1,92% (inactive)
6,C#CC#CC#CC#CC#CC#CC#CC#CCC1OC[C@H](COC(=O)O[C@@H](C(=O)O[C@H]2C[C@@]3(O)[C@@H](OC(=O)c4ccccc4)[C@@H]4[C@]5(OC(C)=O)CO[C@@H]5C[C@H](O)[C@@]4(C)C(=O)[C@H](OC(C)=O)C(=C2C)C3(C)C)[C@@H](NC(=O)c2ccccc2)c2ccccc2)O1 (stereo not given in full),14.2% (inactive)
7,CCOC(=O)C(Cc1ccc(OC)cc1)C(=O)OCC,17.8% (inactive)
8,CC/C(Cc1ccccc1)=C(\c1ccc(OCCCN(C)C)cc1)c1ccc(OC(=O)NCc2ccccc2)cc1,10.4% (inactive)
9,CCN(CC)Cc1cc(Nc2ccnc3cc(Cl)ccc23)ccc1O,79.7% (inactive)
10,Cc1ccc(C)c(/C=C2\CN(C(=O)OC(C)(C)C)C/C(=C\c3cc(C)ccc3C)C2=O)c1,-16.7% (active)
11,CC1=C2[C@@H](CC1)[C@]1(C)O[C@@](C3CCCCC3)(C[C@H]1OC(=O)CO)[C@H]2OC(=O)/C=C/c1ccccc1,76.3% (inactive)
12,O=C(CSc1nc(-c2ccccc2)cc(=O)[nH]1)Nc1nc(-c2ccccc2)cs1,90.3% (inactive)
13,COc1cccc(NCc2nnc(Nc3ccc(Cl)cc3)c3ccccc23)c1,-44.2% (active)
14,O=C1/C(=C/c2ccc(O)c(O)c2)COc2ccc(-c3ccccc3)cc21,12.7% (inactive)
15,CC1CCN(C(=O)CCCl)c2ccccc21 (stereo not given),97.3% (inactive)
16,O=C(CC(=O)Nc1cccc(C(=O)O)c1)Nc1cccc(C(=O)O)c1,94.3% (inactive)
17,COc1ccc(-c2nc(/C=C3\C(=O)N(C)c4ccccc43)c3ccccn23)cc1,56.5% (inactive)
18,CCNc1nc(O)c(/C=C2\C=Nc3ncccc32)s1,3.99% (active)
19,NNCCc1ccc(NC(=O)CCCc2ccc(C(=O)Nc3ccccc3N)cc2)cc1,41.6% (inactive)
20,CCCC(CC)(C(=O)Nc1ccc2nc(C)cc(N)c2c1)C(=O)Nc1ccc2nc(C)cc(N)c2c1,85.2% (inactive)
